The source made the active and inactive calls.
Key:
[1] = E. coli DRC41 culture turbidity changes, primary screen, E. coli filamentation inducer project, strain DRC41, OD650, 48 h (AID 1152);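 also: E. coli MC1000 strain DRC41 lacking acrAB efflux pump and sulA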; details: E. coli DRC41 (acrAB sulA), higher = more signal, called active from +8 up or from −8 down
[2] = small-molecule binders of probe aLefty1, primary screen, biochemical, small-molecule microarray, 635/667 nm fluorescence (AID 1153); details: higher = more signal;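 also: score merges spot fluorescence with signal-to-noise ratio from the scanned slide images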
[3] = PSAC antagonists in infected red cells, primary screen, cell-based, P. falciparum Indochina, OD700, 1 h (AID 1154); details: P. falciparum Indochina infected RBC osmotic lysis, higher = more signal, called active from +8 up or from −8 down
[4] = PSAC antagonists in infected red cells, primary screen, cell-based, P. falciparum Indochina, OD700, 2 h (AID 1155);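 also: lysis reports solute entry through the parasite surface anion channel PSAC; channel blockers reduce lysis of infected cells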; details: P. falciparum Indochina infected erythrocytes, osmotic lysis OD700; higher = more signal, called active from +8 up or from −8 down
[5] = osmotic lysis modulators in infected erythrocytes, primary screen, PSAC antagonist project, cell-based, P. falciparum Indochina, OD700, 3 h (AID 1156); details: higher = more signal, called active from +8 up or from −8 down
[6] = PSAC antagonists in infected red cells, primary screen, cell-based, P. falciparum Indochina, OD700, 18 h (AID 1157); details: P. falciparum Indochina infected erythrocytes, osmotic lysis OD700, 18 h; higher = more signal, called active from +8 up or from −8 down
[7] = modulators of S6 phosphorylation in cells, primary screen, cell-based, A549, cytoblot, luminescence, serum-stimulated (AID 1158); details: A549 phospho-S6 cytoblot, 5 h, higher = more signal;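 also: serum-stimulated A549 lung adenocarcinoma cells; signal is phosphorylated S6 detected by cytoblot immunostaining with HRP secondary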
[8] = biological target: NADPH oxidase 2 (Homo sapiens) (UniProt P04839); assay: NOX2-dependent H2O2 signal modulators, primary screen, NOX inhibitor project, cell-based, HEK293-NOX2, PMA-stimulated, Amplex Red fluorescence (AID 1159); details: 45 min, higher = more signal, called active from +8 up or from −8 down; also: test concentration not given here
Sequence of NADPH oxidase 2 (Homo sapiens) (P04839 whole entry, looked up): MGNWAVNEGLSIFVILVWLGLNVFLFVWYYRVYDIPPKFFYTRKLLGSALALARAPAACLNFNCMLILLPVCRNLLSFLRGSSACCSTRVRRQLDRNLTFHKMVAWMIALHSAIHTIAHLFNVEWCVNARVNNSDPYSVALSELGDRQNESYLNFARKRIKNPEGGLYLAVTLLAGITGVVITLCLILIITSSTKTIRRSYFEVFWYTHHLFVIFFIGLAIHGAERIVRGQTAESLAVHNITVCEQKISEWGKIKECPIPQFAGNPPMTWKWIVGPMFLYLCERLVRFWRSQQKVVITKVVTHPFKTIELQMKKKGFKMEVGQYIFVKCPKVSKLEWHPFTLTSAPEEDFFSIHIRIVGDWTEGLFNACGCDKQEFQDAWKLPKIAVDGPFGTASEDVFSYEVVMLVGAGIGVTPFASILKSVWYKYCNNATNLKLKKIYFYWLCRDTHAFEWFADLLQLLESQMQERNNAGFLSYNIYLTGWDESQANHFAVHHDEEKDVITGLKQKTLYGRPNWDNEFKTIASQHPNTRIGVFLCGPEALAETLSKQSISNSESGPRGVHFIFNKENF

[9] = biological target: NADPH oxidase 4 (Homo sapiens) (UniProt Q9NPH5); assay: NOX4-dependent H2O2 signal modulators, primary screen, NOX inhibitor project, cell-based, HEK293-NOX4, tetracycline-induced, Amplex Red fluorescence (AID 1160); details: 45 min, higher = more signal, called active from +8 up or from −8 down
Sequence of NADPH oxidase 4 (Homo sapiens) (Q9NPH5 whole entry, looked up): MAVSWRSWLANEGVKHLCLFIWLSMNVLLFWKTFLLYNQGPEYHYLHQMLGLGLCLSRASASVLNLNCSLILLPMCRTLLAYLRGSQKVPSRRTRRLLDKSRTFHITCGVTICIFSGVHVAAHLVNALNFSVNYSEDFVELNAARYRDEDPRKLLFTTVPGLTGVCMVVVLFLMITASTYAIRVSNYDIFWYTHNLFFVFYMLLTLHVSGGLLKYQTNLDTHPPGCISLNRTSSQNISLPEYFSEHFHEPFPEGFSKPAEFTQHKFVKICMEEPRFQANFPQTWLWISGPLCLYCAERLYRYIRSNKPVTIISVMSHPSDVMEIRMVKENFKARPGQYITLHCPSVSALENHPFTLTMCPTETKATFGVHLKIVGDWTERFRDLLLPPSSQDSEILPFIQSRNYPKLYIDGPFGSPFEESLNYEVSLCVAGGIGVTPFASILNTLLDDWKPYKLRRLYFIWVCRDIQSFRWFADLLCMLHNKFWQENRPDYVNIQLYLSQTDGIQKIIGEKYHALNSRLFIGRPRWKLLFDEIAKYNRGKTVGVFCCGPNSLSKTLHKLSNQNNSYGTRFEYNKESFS

[10] = biological target: NADPH oxidase 5 (Homo sapiens) (UniProt Q96PH1); assay: NOX5-dependent H2O2 signal modulators, primary screen, NOX inhibitor project, cell-based, HEK293-NOX5, Amplex Red fluorescence (AID 1161); details: HEK293-NOX5, ionomycin, 45 min, higher = more signal
Sequence of NADPH oxidase 5 (Homo sapiens) (Q96PH1 whole entry, looked up): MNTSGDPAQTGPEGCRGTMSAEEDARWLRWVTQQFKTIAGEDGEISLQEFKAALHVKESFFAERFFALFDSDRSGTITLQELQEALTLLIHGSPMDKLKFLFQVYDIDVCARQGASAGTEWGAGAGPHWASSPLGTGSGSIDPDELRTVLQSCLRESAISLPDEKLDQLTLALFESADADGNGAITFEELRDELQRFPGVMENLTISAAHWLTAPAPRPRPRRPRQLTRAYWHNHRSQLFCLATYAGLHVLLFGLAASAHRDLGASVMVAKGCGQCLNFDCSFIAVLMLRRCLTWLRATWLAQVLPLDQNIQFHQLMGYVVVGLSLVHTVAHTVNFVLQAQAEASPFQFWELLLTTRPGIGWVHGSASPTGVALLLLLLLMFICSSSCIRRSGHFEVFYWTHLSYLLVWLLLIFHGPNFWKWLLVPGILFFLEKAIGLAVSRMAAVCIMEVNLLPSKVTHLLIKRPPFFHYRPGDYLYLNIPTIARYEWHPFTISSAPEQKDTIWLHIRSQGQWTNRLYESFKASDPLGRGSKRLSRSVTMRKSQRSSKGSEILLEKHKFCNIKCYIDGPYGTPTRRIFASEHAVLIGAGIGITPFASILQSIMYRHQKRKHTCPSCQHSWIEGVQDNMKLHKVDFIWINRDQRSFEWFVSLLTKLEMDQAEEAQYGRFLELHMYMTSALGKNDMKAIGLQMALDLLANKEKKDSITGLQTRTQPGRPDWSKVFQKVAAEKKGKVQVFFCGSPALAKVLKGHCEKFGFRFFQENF

[11] = A549 cell viability effects, profiling panel, calcein-AM fluorescence, 48 h, basal (AID 1162); details: higher = more signal; also: test concentration not given here
[12] = adipocyte viability effects, profiling panel, cell-based, 3T3-L1 adipocytes, calcein-AM fluorescence, 48 h, basal (AID 1163); details: 3T3-L1 adipocytes viability, higher = more signal; also: test concentration not given here
[13] = HepG2 cell viability effects, profiling panel, calcein-AM fluorescence, 48 h, basal (AID 1164); details: higher = more signal; also: test concentration not given here
[14] = MM1S cell viability effects, profiling panel, calcein-AM fluorescence, 48 h, basal (AID 1165); details: higher = more signal;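 also: viability of MM1S multiple myeloma cells under basal unstimulated conditions; test concentration not given here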
[15] = basal RPMI8226 viability, no added stimulus, profiling panel, cell-based, calcein-AM fluorescence, 48 h, PK04 Diversity Set (AID 1166); details: RPMI8226 myeloma viability, higher = more signal;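 also: cells grown under basal conditions without added stimulus; test concentration not given here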
[16] = basal HepG2 mitochondrial membrane potential changes, profiling panel, cell-based, JC-1 fluorescence, 24 h, 100 nL compound (AID 1167); details: higher = more signal; also: test concentration not given here
[17] = basal 3T3-L1 adipocyte mitochondrial potential changes, profiling panel, cell-based, JC-1 fluorescence, 3T3-L1 adipocytes, 24 h, 100 nL compound (AID 1168); details: JC-1 mitochondrial fluorescence, higher = more signal, called active from +8 up or from −8 down; also: test concentration not given here
[18] = basal RPMI8226 mitochondrial membrane potential changes, profiling panel, cell-based, JC-1 fluorescence, 24 h, 100 nL compound (AID 1169); details: RPMI8226 myeloma, JC-1 mitochondrial potential fluorescence, higher = more signal; also: test concentration not given here
[19] = basal MM1S mitochondrial membrane potential changes, profiling panel, cell-based, JC-1 fluorescence, 24 h, 100 nL compound (AID 1170); details: higher = more signal; also: test concentration not given here
[20] = A549 lung cancer cell viability effects, profiling panel, resazurin fluorescence, 24 h, PK04 Diversity Set (AID 1171); details: higher = more signal, called active from +8 up or from −8 down; also: test concentration not given here

Row | Compound | z-score [1] | composite z-score [2] | z-score [3] | z-score [4] | z-score [5] | z-score [6] | z-score [7] | z-score [8] | z-score [9] | z-score [10] | z-score [11] | z-score [12] | z-score [13] | z-score [14] | z-score [15] | z-score [16] | z-score [17] | z-score [18] | z-score [19] | z-score [20]
1 | COCCCNC(=O)[C@]1(CCC(=O)OC(C)(C)C)N=C(c2ccc(OCCCO)cc2)O[C@@H]1c1ccccc1 | 0.134 (inactive) | -0.166 | 14.7 (active) | 1.61 (inactive) | 0.58 (inactive) | 0.57 (inactive) | -0.507 | -0.00397 (inactive) | 0.689 (inactive) | -0.139 | 0.369 | -0.342 | -0.797 | 0.326 | -0.0674 | -0.145 | 0.0968 (inactive) | 0.86 | -0.705 | 0.119 (inactive)
2 | C=C(/C(=C/C[C@@H](OC(=O)c1ccncc1)c1ccccc1OCCO)c1cc(C(=O)OC)ccc1OC)C(C)C | 0.548 (inactive) | -0.204 | 23.6 (active) | 7.36 (inactive) | 4.04 (inactive) | 1.44 (inactive) | 1.12 | -0.295 (inactive) | -1.04 (inactive) | -1.63 | 1.36 | 0.38 | 0.92 | -3.25 | -2.11 | 2.74 | -0.158 (inactive) | 0.00511 | -1.71 | -0.108 (inactive)
3 | CC(C)(C)OC(=O)CC[C@]1(C(=O)O)N=C(c2ccc(OCCCO)cc2)O[C@H]1c1ccccc1 | 1.11 (inactive) | -0.362 | 11.9 (active) | 1.08 (inactive) | -0.0867 (inactive) | -0.284 (inactive) | 0.733 | 0.643 (inactive) | 0.228 (inactive) | 1.68 | -0.078 | 0.155 | -0.0903 | 0.55 | -0.135 | 0.367 | 0.721 (inactive) | -0.0713 | -0.513 | 0.16 (inactive)
4 | O=C(O)[C@H](Cc1ccccc1)n1cc(-c2ccccn2)nn1 | -0.267 (inactive) | -0.0969 | -0.258 (inactive) | -0.431 (inactive) | -0.906 (inactive) | -0.0561 (inactive) | -0.428 | -1.61 (inactive) | -0.653 (inactive) | -1.24 | -0.529 | 0.039 | -0.129 | 0.228 | -0.608 | 0.237 | 1.56 (inactive) | -0.166 | -0.263 | 0.507 (inactive)
5 | C=CCNC(=O)[C@H]1[C@@H]2C(=O)O[C@@H](c3ccccc3)[C@@H](c3ccccc3)N2[C@@H](c2ccccc2OCCO)[C@]12C(=O)N(C(=O)OCCOC)c1ccc(C#CC3=CCCCC3)cc12 | 0.687 (inactive) | 0.944 | 2.75 (inactive) | 1.32 (inactive) | -0.032 (inactive) | 0.725 (inactive) | -0.321 | 2.28 (inactive) | -0.678 (inactive) | 1.58 | -1.51 | 0.963 | -0.882 | -3.35 | -3.88 | 0.215 | 1.06 (inactive) | -0.924 | -1.49 | -1.02 (inactive)
6 | CC=CC(O)C1C=CC2C(=O)N(c3ccccc3)C(=O)C2N1Nc1ccc([N+](=O)[O-])cc1 (stereo not given) | -1 (inactive) | 0.0378 | 8.61 (active) | 1.61 (inactive) | 0.457 (inactive) | 0.876 (inactive) | -0.701 | -0.095 (inactive) | -1.91 (inactive) | -0.909 | -0.972 | -1.3 | 0.196 | 0.459 | 0.471 | -0.653 | 0.207 (inactive) | 0.592 | -1.01 | -0.0977 (inactive)
7 | C=C(COC)/C(=C/C[C@@H](OC(=O)c1ccncc1)c1cccc(OCCO)c1)c1cnc2ccccc2c1 | -0.0626 (inactive) | 0.664 | 18.8 (active) | 6.49 (inactive) | -1.32 (inactive) | 1.29 (inactive) | 0.507 | -1.47 (inactive) | -0.256 (inactive) | -3.1 | 0.0954 | 0.542 | -1.03 | -2.17 | -0.307 | 0.862 | -1.76 (inactive) | 0.187 | 0.276 | -0.634 (inactive)
8 | CC(C)CNC(=O)[C@@H]1c2ccccc2C(=O)N(Cc2cc(F)cc(C(F)(F)F)c2)[C@H]1c1ccc(CO)cc1 | 2.9 (inactive) | 0.0571 | 2.62 (inactive) | 0.649 (inactive) | 1.27 (inactive) | -0.111 (inactive) | 0.207 | -0.453 (inactive) | 0.967 (inactive) | 0.52 | 2.21 | -0.979 | 1.37 | -0.215 | 0.857 | 2.31 | 0.299 (inactive) | -0.137 | 0.205 | 0.317 (inactive)

From PubChem BioAssay
